Source: PubChem BioAssay
Shown is part of a subset that was picked to be rich in hits.
Cycloheximide cs: counter-screen for Shiga toxin inhibitors: cycloheximide protein synthesis inhibition | cell reporter, cycloheximide protein synthesis inhibition counterscreen | max response, % | hit rate 12% among 300,000 | AID 2314; in the data active = max response mostly above about 13%, no sharp cut-off; inactive = mostly below about 14%; also: read at 38.3 µM for the half of the compounds with a filed dose
LmPK inh: blocks Leishmania mexicana pyruvate kinase activity. Q27686. purified LmPK, Kinase-Glo ATP luminescence, 1 h. Potency, µM (doses to about 57.5 µM), most hits filed as inhibitors. hit rate 0.37% among 290,000
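Pyruvate kinase activity monitored as ATP production (luciferase luminescence). Conditions: 0.1 nM enzyme, 0.5 mM PEP, 0.1 mM ADP, 1 h, RT; normalized against uninhibited and no-enzyme wells.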
TbPYK inhibitor: inhibitors of Trypanosoma brucei pyruvate kinase; hit rate 0.12% among 410,000; TbPYK enzyme, Kinase-Glo Plus ATP luminescence, 45 min; Potency, µM (top dose mostly 76.8 µM), actives largely listed as inhibitors; Q57TT1; also: nearly all actives have a fitted effect of over 50% in size
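Readout: single end-point luminescence (Kinase-Glo Plus, 10 min). Reaction conditions were TbPYK/substrate plus 130 uM ADP, 45 min at RT, pH 7.2 TEA buffer. No-enzyme wells served as controls, and data were normalized before concentration-response fitting.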
Giardia FBPA inh: inhibitors of Giardia lamblia fructose-1,6-bisphosphate aldolase | A8B2U2 | purified Giardia FBPA | Potency, µM (top dose mostly 59.6 µM), most hits filed as inhibitors | hit rate 0.71% among 290,000 | AID 2451; also: nearly all actives have a fitted effect of over 55% in size
Target sequence (A8B2U2 whole entry, looked up): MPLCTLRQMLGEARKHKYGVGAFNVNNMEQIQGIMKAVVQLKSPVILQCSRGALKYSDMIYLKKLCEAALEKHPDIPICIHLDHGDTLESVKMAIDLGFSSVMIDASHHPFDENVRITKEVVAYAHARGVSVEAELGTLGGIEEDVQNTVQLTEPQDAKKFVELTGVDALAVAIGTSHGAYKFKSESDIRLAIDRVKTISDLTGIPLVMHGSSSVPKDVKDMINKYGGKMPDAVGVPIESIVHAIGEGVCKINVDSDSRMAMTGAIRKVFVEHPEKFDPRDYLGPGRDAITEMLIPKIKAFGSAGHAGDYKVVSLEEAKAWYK
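Giardia FBPA (40 nM reagent) was preincubated 10 min at RT with compound (up to 57.5 uM final), then substrate plus GAPDH/TPI/NAD/arsenate coupling system with diaphorase/resazurin was added; resorufin fluorescence (525/598 nm) was read after 20 min.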
Sm TGR block: blocks Schistosoma mansoni thioredoxin glutathione reductase. Q962Y6. purified TGR, DTNB reduction, TNB absorbance 405 nm. Potency, µM (series often up to 114 µM), actives largely listed as inhibitors. hit rate 3% among 360,000; also: nearly all actives have a fitted effect of over 60% in size
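First, TGR (20 nM dispensed) and NADPH were mixed with compound. Second, a 15 min room-temperature incubation followed. Third, further NADPH and then DTNB were added to start the reaction. Finally, TNB absorbance was monitored kinetically.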
Shiga inhibitor: inhibitors of Shiga toxin in Vero cells | inhibition, % at 38.7 µM | hit rate 9.2% among 290,000 | Vero cells, Shiga toxin protein synthesis inhibition reporter; in the data active = inhibition mostly above about 28%, no sharp cut-off; inactive = mostly below about 43%
Each line names hits and unclear results; the compound was inactive in the other large screens. Unless noted, calls follow the shape of the dose curve; as a rule, active = well fitted curve in the direction sought with a large enough effect; inconclusive = small, poorly fitted or top-dose-only effect, or another doubt; inactive = no such curve, though single readings can be large; an effect the other way counts as inactive or inconclusive.

CC(C)(C)c1ccc(C(=O)NC(=S)NCc2ccco2)cc1	Cycloheximide cs 24.1, Sm TGR block inconclusive (no result: Giardia FBPA inh)
CC(C)c1nc(SCC(=O)c2ccc(F)cc2)c2ccccc2n1	Cycloheximide cs 20 (no result: Sm TGR block)
COc1ccccc1C(CNC(=O)c1ccco1)N1CCCC1 (stereo not given)	none (no result: Cycloheximide cs, LmPK inh, Giardia FBPA inh, Shiga inhibitor)
C=CCn1c(SCC(=O)N(C)CC(=O)Nc2ccc(C)cc2)nnc1-c1ccncc1	none (no result: Cycloheximide cs, LmPK inh, Giardia FBPA inh, Sm TGR block, Shiga inhibitor)
CCC(=O)C1=C(c2cccc(OC)c2)N(C(=O)CC)n2c(nnc2C2CCCCC2)S1	none (no result: Cycloheximide cs, LmPK inh, Giardia FBPA inh, Shiga inhibitor)
O=C(Nc1ccccc1Cl)OCc1cncs1	Cycloheximide cs 17.4
C/C(=N\NC(=O)c1ccoc1C)c1cccnc1	Cycloheximide cs 42
CCc1ccc(-c2ccc3nnc(SC)n3n2)cc1	Cycloheximide cs 22.0
COc1ccc(OC)c(NCc2nnc(-c3ccccc3)o2)c1	none
CCOc1ccc(NC(=O)CN2C(=O)C3CCCN3C2=O)cc1 (stereo not given)	Cycloheximide cs 15, Shiga inhibitor active
Cc1[nH]c2ccccc2c1N=Nc1cccc(C(=O)O)c1	Cycloheximide cs 58, Shiga inhibitor 108
O=c1c(-c2ccc(Cl)cc2)nc2cnc(N3CCOCC3)nc2n1-c1ccccc1	none (no result: Cycloheximide cs, LmPK inh, TbPYK inhibitor, Sm TGR block, Shiga inhibitor)
CCc1nc(SCC(=O)c2cccs2)c2oc3ccccc3c2n1	Cycloheximide cs 27 (no result: TbPYK inhibitor)
Cc1cc(N2CCN(C)CC2)nc2ccc(NC(=S)NCCCN3CCN(C)CC3)cc12	none
CCC(=O)Nc1cc(-c2cccc(C)c2)nn1-c1ccccc1	none (no result: Cycloheximide cs, LmPK inh, Giardia FBPA inh, Shiga inhibitor)
CCC(Nc1ncnc2ccc(-c3c(C)noc3C)cc12)c1ccccc1 (stereo not given)	none (no result: LmPK inh, TbPYK inhibitor, Sm TGR block)
Cc1ccsc1/C=N/NC(=O)c1ccc(Cn2cc(Br)cn2)o1	none
Cc1cc(C)cc(OCCn2nnc3ccccc32)c1	Cycloheximide cs 47, Shiga inhibitor 58
ClCCNc1nc2ccc(Cl)cc2[nH]1	Cycloheximide cs 19
CCOC(=O)NC1(NC(C)C)Oc2ccccc2O1	Sm TGR block 44.7µM
CCOC(=O)N1CCC(NC(=O)c2ccc3c(c2)N(Cc2cc(C)ccc2C)C(=O)c2ccccc2S3=O)CC1 (stereo not given)	none (no result: Cycloheximide cs, LmPK inh, Giardia FBPA inh, Shiga inhibitor)
Cc1noc(-c2ccc(NC(C)c3ccccc3)c([N+](=O)[O-])c2)n1 (stereo not given)	none (no result: Cycloheximide cs, LmPK inh, Giardia FBPA inh, Shiga inhibitor)
C=CCNc1nc(-c2ccc(OC)cc2OC)cs1	Cycloheximide cs 38, Giardia FBPA inh inconclusive, Shiga inhibitor 69
COc1ccc(CC(=O)n2[nH]c(=O)ccc2=O)cc1OC	TbPYK inhibitor 7.1µM, Giardia FBPA inh inconclusive, Sm TGR block 0.56µM, Shiga inhibitor 41
CC(/C=N/Nc1nc(C)cc(=O)[nH]1)=C\c1ccccc1	Cycloheximide cs 42, Shiga inhibitor 60
CCOC(=O)Cn1cc(/C=C(\C#N)C(=O)N2CCOCC2)c2ccccc21	Cycloheximide cs 10, Shiga inhibitor 74
O=C(Nc1ccccc1)c1cccc(N2CCCC2=O)c1	Cycloheximide cs 34, Shiga inhibitor 40
Cc1nc(-c2ccccc2)sc1C(=O)Nc1ccc(S(N)(=O)=O)cc1	none
Cc1ccc(/C=N/c2sc3c(c2C#N)CCC3)s1	Cycloheximide cs 55, Shiga inhibitor 114
CC(C)NC(=S)N/N=C/c1ccc(N2CCOCC2)cc1	none
COC(=O)c1ccc(COC(=O)Cc2n[nH]c(=O)c3ccccc23)cc1	Cycloheximide cs 27
O=C(COc1ccccc1F)OCc1cc(=O)n2nc(-c3cccs3)sc2n1	none (no result: Cycloheximide cs, LmPK inh, Giardia FBPA inh, Shiga inhibitor)
COc1ccc(CN(C)c2ccc(-c3nc(-c4ccc(OC)c(OC)c4)no3)cc2[N+](=O)[O-])cc1	none (no result: Cycloheximide cs, LmPK inh, Giardia FBPA inh, Shiga inhibitor)
Clc1ccc(-c2cn3c(n2)-c2ccccc2C3)cc1Cl	Cycloheximide cs 39.5, LmPK inh 25.1µM, Shiga inhibitor 63.7
CC(C)(C)OC(=O)N1CCC(c2cc(-c3cccs3)n[nH]2)CC1	Cycloheximide cs 26
C=C1C(=O)O[C@H]2[C@H]1[C@H](OC(=O)/C(C)=C\C)C[C@]1(CO1)[C@@H]1[C@H](OC(C)=O)C=C(C)[C@]21O	none (no result: Cycloheximide cs, LmPK inh, Giardia FBPA inh, Sm TGR block, Shiga inhibitor)
CCOc1ccc2nc(NC(=O)Nc3cccs3)sc2c1	Cycloheximide cs 63, Shiga inhibitor 72
CC1(C)CC(=O)C2=C(C1)OC(N)=C(C#N)C2C#Cc1ccccc1 (stereo not given)	Sm TGR block 1.58µM
Cc1ccc(C2CC(=O)N(Cc3ccc(F)cc3)c3c2c(C)nn3-c2nc(C)cc(C)n2)cc1 (stereo not given)	none (no result: Cycloheximide cs, LmPK inh, Giardia FBPA inh, Shiga inhibitor)
N#Cc1c(NC(=O)c2ccccc2)sc2c1CCC2	Cycloheximide cs 45.7, Shiga inhibitor 196.3
CC1N=C(SCC(=O)c2ccc(F)cc2)N2C(C)N=C(SCC(=O)c3ccc(F)cc3)N12 (stereo not given)	none (no result: Cycloheximide cs, LmPK inh, Giardia FBPA inh, Sm TGR block, Shiga inhibitor)
CCOC(=O)c1nc(C)n(-c2ccc(Cl)cc2)n1	Cycloheximide cs 20
